Test results from PubChem BioAssay AID2535 (National Center for Advancing Translational Sciences (NCATS), 2010).
Activity calls are given as the source filed them. The call rests on the fitted dose curve; in most records, active means well fitted curve in the direction sought with a large enough effect; inconclusive means small, poorly fitted or top-dose-only effect, or effect the other way, or another doubt; inactive means no such curve, though single readings can be large or run the other way.

Biological target: Pyruvate kinase PKLR (Homo sapiens) (UniProt P30613)
Test: Secondary Concentration-Response Assay for Activators of Human Liver Pyruvate Kinase: for Probe SAR
Settings: purified hPK-L, ATP production, Kinase-Glo luminescence; series mostly up to 58.3 µM
In short: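 Luciferase-coupled luminescence (Kinase-Glo) reports ATP made by 0.1 nM hPK-L from 0.5 mM PEP (at Km) and 0.1 mM ADP (about 10-fold below Km); pH 7.2 imidazole buffer, 1 h room temperature, in concentration-response format.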

Pyruvate kinase PKLR (Homo sapiens), sequence (P30613 whole entry, looked up): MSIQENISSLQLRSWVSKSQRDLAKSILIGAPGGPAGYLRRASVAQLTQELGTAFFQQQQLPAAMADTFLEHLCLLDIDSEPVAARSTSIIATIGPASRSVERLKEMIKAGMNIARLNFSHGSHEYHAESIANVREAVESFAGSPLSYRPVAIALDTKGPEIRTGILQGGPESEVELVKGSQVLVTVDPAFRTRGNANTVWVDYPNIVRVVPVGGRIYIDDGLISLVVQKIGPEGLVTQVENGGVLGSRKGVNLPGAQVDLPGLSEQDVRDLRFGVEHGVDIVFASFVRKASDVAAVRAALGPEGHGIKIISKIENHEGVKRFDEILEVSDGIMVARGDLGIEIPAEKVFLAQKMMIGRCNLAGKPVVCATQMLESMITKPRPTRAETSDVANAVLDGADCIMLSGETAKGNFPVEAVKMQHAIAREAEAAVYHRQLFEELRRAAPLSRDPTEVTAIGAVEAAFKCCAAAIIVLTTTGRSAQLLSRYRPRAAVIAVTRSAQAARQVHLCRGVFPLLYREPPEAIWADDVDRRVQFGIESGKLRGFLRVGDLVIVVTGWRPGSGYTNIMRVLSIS

Cc1ccc(-c2nc3cnccn3c2Nc2ccc(C(C)C)cc2)o1
outcome: inactive

Cn1c2cc(S(C)=O)sc2c2cnn(Cc3cccc(O)c3)c(=O)c21 (stereo not drawn)
outcome: inactive

O=C1CCc2cc(S(=O)(=O)Nc3ccncc3)ccc2N1
outcome: inactive

Cc1ccccc1Nc1c(-c2ccccc2)nc2cccc(C)n12
outcome: inactive

Cc1ccc(N(C)S(=O)(=O)c2ccc3c(c2)CCC(=O)N3)cc1C
outcome: inactive

O=C1c2ccccc2C(=O)N1Cc1ccncc1
outcome: inactive

COc1ccc(N2C(=O)c3ccccc3C2=O)cc1
outcome: inactive

COc1ccc(-c2nc3ccccn3c2Nc2ccccc2C)cc1
outcome: inactive

Cc1ccc(NS(=O)(=O)c2cc3c(cc2Cl)CCC(=O)N3)cc1C
outcome: inactive

Cc1ccc(NS(=O)(=O)c2cc3c(cc2Cl)NC(=O)C3)cc1C
outcome: inactive

O=C1CCc2cc(S(=O)(=O)Nc3ccc(Cl)cc3)ccc2N1
outcome: inactive

Cc1ccc(NS(=O)(=O)c2cccc(Cl)c2)cc1C
outcome: inactive

Cc1ccc2nc(-c3ccc(C)o3)c(Nc3ccc(Cl)cc3)n2c1
outcome: inactive

N#Cc1cccc(NS(=O)(=O)c2ccc3c(c2)CCC(=O)N3)c1
outcome: inactive

COc1ccc(S(=O)(=O)Nc2ccc(C)c(C)c2)cc1
outcome: inactive

O=C1c2ccccc2C(=O)N1Cc1cccnc1
outcome: inactive

Cc1ccc(NS(=O)(=O)c2ccc3ccccc3c2)cc1C
outcome: inactive

Cc1ccc(NS(=O)(=O)c2cc3c(cc2Cl)CCC(=O)N3)cc1Cl
outcome: inactive

O=C1CCc2cc(S(=O)(=O)Nc3ccc4ccccc4c3)ccc2N1
outcome: inactive

O=C1CCc2cc(S(=O)(=O)Nc3ccc(Cl)c(Cl)c3)c(F)cc2N1
outcome: inactive

Cc1ccc(N[S+](=O)([O-])c2cc3c(cc2CCc2ccccc2)NC(=O)CO3)cc1C
outcome: inactive

O=C1c2ccccc2C(=O)N1c1cnc2ccccc2c1
outcome: inactive

Cc1cc(NS(=O)(=O)c2ccc3c(c2)CCC(=O)N3)ccc1Cl
outcome: inactive

Cc1cccc(NS(=O)(=O)c2ccc3c(c2)CCC(=O)N3)c1
outcome: inactive

Cc1cc2c(s1)c1cnn(Cc3ccccc3F)c(=O)c1n2C
outcome: inactive

O=S1(=O)N=C(Oc2ccc(Cl)cc2)c2ccccc21
outcome: inactive

O=C1c2ccccc2C(=O)N1c1ccccc1O
outcome: inactive

O=C1c2ccccc2C(=O)N1c1cncc2ccccc12
outcome: inactive

Cc1ccc(NS(=O)(=O)c2cccc(F)c2)cc1C
outcome: inactive

Cc1ccc(NS(=O)(=O)c2ccc3c(c2)CC(=O)N3)cc1C
outcome: inactive

COc1ccc(-c2nc3cccc(C)n3c2Nc2ccc(C)cc2)cc1
outcome: inactive

Fc1ccccc1-c1ccc(-c2nc3ccc(Cl)cn3c2Nc2ccc(Cl)cc2)o1
outcome: inactive

Cc1ccc(NS(=O)(=O)c2cc3c(cc2F)NC(=O)CC3)cc1Cl
outcome: inactive
